The whole screen tested about 5,500 compounds, of which about 2,000 (36%) were called active. Inconclusive results (about 18%) are left out. Cut-off read from the data, not from the text of the source: active = normalized growth mostly below about 0.91 (no sharp cut-off); inconclusive = no clear call, values can overlap the other calls; inactive = mostly above about 0.92. The list shows a part of the results.
Test: chemical genetic growth profiling, strain panel (AID 1159580);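 note: tested at 20 µM; growth read once vehicle control cultures reached saturation at 30 °C; 1 = growth at the plate median or of vehicle wells; lower values mean less growth of the strain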
Conditions: growth OD

Measured: normalized growth

CO[C@H]1C[C@H](O[C@H]2[C@H](C)[C@@H](OC3O[C@H](C)C[C@H](N(C)C)[C@H]3OC(C)=O)[C@@H](C)C[C@]3(CO3)C(=O)[C@H](C)[C@@H](OC(C)=O)[C@@H](C)[C@@H](C)OC(=O)[C@@H]2C)O[C@@H](C)[C@@H]1OC(C)=O (some centres undefined)
inactive: S. cerevisiae deletion strains, locus YKL009W, strain mrt4, stronger effect = lower value 0.977 | S. cerevisiae deletion strains, locus YKL068W, stronger effect = lower value 0.995 | S. cerevisiae deletion strains, locus YKL085W, strain MDH1 (second series), stronger effect = lower value 0.989 | S. cerevisiae deletion strains, locus YKL085W, strain MDH1, stronger effect = lower value 0.989 | S. cerevisiae deletion strains, locus YKL160W, strain elf1, stronger effect = lower value 0.984 | S. cerevisiae deletion strains, locus YKL190W, strain CNB1, stronger effect = lower value 1 | S. cerevisiae deletion strains, locus YKR001C, strain vps1, stronger effect = lower value 0.982 | S. cerevisiae deletion strains, locus YKR026C, strain gcn3, stronger effect = lower value 0.982 | S. cerevisiae deletion strains, locus YKR091W, strain srl3, stronger effect = lower value 0.997 | S. cerevisiae deletion strains, locus YLL001W, strain dnm1, stronger effect = lower value 1.01 | S. cerevisiae deletion strains, locus YLL026W, stronger effect = lower value 1 | S. cerevisiae deletion strains, locus YLL041C, strain sdh2, stronger effect = lower value 1 | S. cerevisiae deletion strains, locus YLR027C, strain aat2, stronger effect = lower value 0.984 | S. cerevisiae deletion strains, locus YLR039C, strain RIC1, stronger effect = lower value 1.02 | S. cerevisiae deletion strains, locus YLR058C, strain SHM2, stronger effect = lower value 1.01 | S. cerevisiae deletion strains, locus YLR102C, strain apc9, stronger effect = lower value 0.989 | S. cerevisiae deletion strains, locus YLR113W, strain HOG1, stronger effect = lower value 0.978 | S. cerevisiae deletion strains, locus YLR221C, strain rsa3, stronger effect = lower value 0.99 | S. cerevisiae deletion strains, locus YLR258W, strain gsy2, stronger effect = lower value 0.997 | S. cerevisiae deletion strains, locus YLR262C, strain YPT6 (second series), stronger effect = lower value 0.983 | S. cerevisiae deletion strains, locus YLR262C, strain YPT6, stronger effect = lower value 1.02 | S. cerevisiae deletion strains, locus YLR268W, strain sec22, stronger effect = lower value 0.987 | S. cerevisiae deletion strains, locus YLR320W, strain mms22, stronger effect = lower value 0.993 | S. cerevisiae deletion strains, locus YLR330W, strain CHS5, stronger effect = lower value 1 | S. cerevisiae deletion strains, locus YLR342W, strain FKS1 (second series), stronger effect = lower value 0.983 | S. cerevisiae deletion strains, locus YLR342W, strain FKS1, stronger effect = lower value 0.982 | S. cerevisiae deletion strains, locus YLR357W, strain rsc2, stronger effect = lower value 0.997 | S. cerevisiae deletion strains, locus YLR370C, strain arc18, stronger effect = lower value 0.993 | S. cerevisiae deletion strains, locus YLR371W, strain rom2, stronger effect = lower value 0.983 | S. cerevisiae deletion strains, locus YLR384C, strain iki3, stronger effect = lower value 0.995 | S. cerevisiae deletion strains, locus YLR418C, strain cdc73, stronger effect = lower value 0.961 | S. cerevisiae deletion strains, locus YML016C, strain PPZ1, stronger effect = lower value 1.01 | S. cerevisiae deletion strains, locus YML032C, strain rad52, stronger effect = lower value 0.991 | S. cerevisiae deletion strains, locus YML120C, strain ndi1, stronger effect = lower value 0.989 | S. cerevisiae deletion strains, locus YML124C, strain tub3, stronger effect = lower value 0.985 | S. cerevisiae deletion strains, locus YMR058W, strain fet3, stronger effect = lower value 1 | S. cerevisiae deletion strains, locus YMR078C, strain ctf18, stronger effect = lower value 1 | S. cerevisiae deletion strains, locus YMR125W, strain sto1, stronger effect = lower value 0.975 | S. cerevisiae deletion strains, locus YMR129W, stronger effect = lower value 0.998 | S. cerevisiae deletion strains, locus YMR205C, strain PFK2, stronger effect = lower value 1.01 | S. cerevisiae deletion strains, locus YMR223W, strain ubp8, stronger effect = lower value 0.992 | S. cerevisiae deletion strains, locus YMR231W, strain pep5, stronger effect = lower value 0.997 | S. cerevisiae deletion strains, locus YMR263W, strain SAP30, stronger effect = lower value 1 | S. cerevisiae deletion strains, locus YMR307W, strain GAS1, stronger effect = lower value 0.962 | S. cerevisiae deletion strains, locus YNL067W, strain RPL9B, stronger effect = lower value 1.01 | S. cerevisiae deletion strains, locus YNL071W, strain lat1, stronger effect = lower value 0.975 | S. cerevisiae deletion strains, locus YNL183C, strain NPR1, stronger effect = lower value 0.932 | S. cerevisiae deletion strains, locus YNL209W, strain ssb2, stronger effect = lower value 0.99 | S. cerevisiae deletion strains, locus YNL233W, strain BNI4, stronger effect = lower value 1.02 | S. cerevisiae deletion strains, locus YNL248C, strain rpa49, stronger effect = lower value 1.01 | S. cerevisiae deletion strains, locus YNL250W, strain rad50, stronger effect = lower value 1.01 | S. cerevisiae deletion strains, locus YNL271C, strain bni1, stronger effect = lower value 0.985 | S. cerevisiae deletion strains, locus YNL298W, strain CLA4, stronger effect = lower value 0.969 | S. cerevisiae deletion strains, locus YNL307C, strain MCK1, stronger effect = lower value 0.987 | S. cerevisiae deletion strains, locus YNL322C, strain KRE1 (second series), stronger effect = lower value 0.992 | S. cerevisiae deletion strains, locus YNL322C, strain KRE1, stronger effect = lower value 1 | S. cerevisiae deletion strains, locus YNR049C, strain mso1, stronger effect = lower value 1 | S. cerevisiae deletion strains, locus YNR052C, strain pop2, stronger effect = lower value 0.998 | S. cerevisiae deletion strains, locus YOL006C, strain TOP1, stronger effect = lower value 1 | S. cerevisiae deletion strains, locus YOL012C, strain htz1 0.913 | S. cerevisiae deletion strains, locus YOL147C, strain pex11, stronger effect = lower value 0.992 | S. cerevisiae deletion strains, locus YOR001W, strain rrp6, stronger effect = lower value 1 | S. cerevisiae deletion strains, locus YOR061W, strain CKA2, stronger effect = lower value 1.01 | S. cerevisiae deletion strains, locus YOR069W, strain VPS5, stronger effect = lower value 1.01 | S. cerevisiae deletion strains, locus YOR070C, strain gyp1, stronger effect = lower value 1.01 | S. cerevisiae deletion strains, locus YOR080W, strain dia2, stronger effect = lower value 1 | S. cerevisiae deletion strains, locus YOR083W, strain WHI5, stronger effect = lower value 0.988 | S. cerevisiae deletion strains, locus YOR106W, strain vam3, stronger effect = lower value 1 | S. cerevisiae deletion strains, locus YOR136W, strain idh2, stronger effect = lower value 0.988 | S. cerevisiae deletion strains, locus YOR144C, strain elg1, stronger effect = lower value 0.985 | S. cerevisiae deletion strains, locus YOR184W, strain ser1, stronger effect = lower value 0.982 | S. cerevisiae deletion strains, locus YOR231W, strain MKK1, stronger effect = lower value 0.955 | S. cerevisiae deletion strains, locus YOR265W, strain rbl2, stronger effect = lower value 0.997 | S. cerevisiae deletion strains, locus YOR270C, strain vph1, stronger effect = lower value 1.02 | S. cerevisiae deletion strains, locus YOR290C, strain snf2, stronger effect = lower value 0.996 | S. cerevisiae deletion strains, locus YOR316C, strain cot1, stronger effect = lower value 0.993 | S. cerevisiae deletion strains, locus YPL051W, strain arl3, stronger effect = lower value 0.992 | S. cerevisiae deletion strains, locus YPL055C, strain LGE1, stronger effect = lower value 1.02 | S. cerevisiae deletion strains, locus YPL078C, strain atp4, stronger effect = lower value 1.01 | S. cerevisiae deletion strains, locus YPL106C, strain sse1, stronger effect = lower value 0.996 | S. cerevisiae deletion strains, locus YPL240C, strain hsp82, stronger effect = lower value 1 | S. cerevisiae deletion strains, locus YPL241C, strain CIN2, stronger effect = lower value 1 | S. cerevisiae deletion strains, locus YPL256C, strain CLN2, stronger effect = lower value 0.959 | S. cerevisiae deletion strains, locus YPR119W, strain clb2, stronger effect = lower value 0.986 | S. cerevisiae deletion strains, locus YPR141C, strain kar3, stronger effect = lower value 0.984 | S. cerevisiae deletion strains, locus YPR163C, strain tif3, stronger effect = lower value 0.99 | S. cerevisiae deletion strains, locus YPR167C, strain met16, stronger effect = lower value 0.979 | S. cerevisiae deletion strains, strain wtn01, stronger effect = lower value 0.975 | S. cerevisiae strains, strain wild type, stronger effect = lower value 1

From PubChem BioAssay AID1159580 (chemical genetic matrix, 2015)
